Data on 80 compounds can be found in PubChem BioAssay (NCATS).

Results filed as inconclusive are left out. A call without a number means that no potency is given here. Calls of active or inactive are those of the source. The call rests on the fitted dose curve; in most records, active means well fitted curve in the direction sought with a large enough effect; inconclusive means small, poorly fitted or top-dose-only effect, or another doubt; inactive means no such curve, though single readings can be large; an effect the other way counts as inactive or inconclusive.

The target in assay [1] is Aldehyde dehydrogenase, mitochondrial (Homo sapiens) (UniProt P05091). Description: qHTS for Inhibitors of the Aldehyde Dehydrogenase Family (ALDH2) Primary screen (AID 2061308). Further: nearly all actives have a fitted effect of over 55% in size.
Assay [2] deals with Retinaldehyde dehydrogenase 3 (Homo sapiens) (UniProt P47895). Description: qHTS for Inhibitors of the Aldehyde Dehydrogenase Family (ALDH1A3) Primary screen (AID 2061315). (In general: Quantitative high-throughput screening tests each substance at several concentrations.)

Take `Nc1ccc(-c2cccc3c(=O)cc(N4CCOCC4)oc23)cc1`: the Potency result in assay [1] and in assay [2] was “inactive” in each case.
As for `Cn1nnnc1Sc1ncnc2scc(-c3cccs3)c12`, the Potency result in assay [1] and in assay [2] was “inactive” throughout.
As for `Cc1cncc(NC(=S)N2CCN(c3cccc(C(F)(F)F)c3)CC2)c1`, the Potency result in assay [1] and in assay [2] was “inactive” each time.
Take `CC(C)c1nc(Nc2nc3ccccc3o2)nc2c1CCCC2`: the Potency entry in assay [1] and in assay [2] was “inactive” in each case.
As for `O=C(Nc1ccc2ccccc2c1)Nc1nnc(-c2ccncc2)s1`, the Potency result in assay [1] and in assay [2] was “inactive” throughout.
Regarding `Nc1ncnc2c1nc(N)n2[C@@H]1O[C@H](CO)[C@@H](O)[C@H]1O`, the Potency result in assay [1] and in assay [2] was “inactive” throughout.
On to `Cc1cc2c(s1)c1cnn(Cc3ccc(OC(F)F)cc3)c(=O)c1n2C`, for which the Potency result in assay [1] and in assay [2] was “inactive” each time.
As for `Cc1cc2c(s1)c1cnn(Cc3ccc(-c4ccccc4)cc3)c(=O)c1n2C`, the Potency result in assay [1] and in assay [2] was “inactive” each time.
As to `CC(=O)CC(=O)Nc1ccc(Cl)c(C(F)(F)F)c1`, the Potency entry in assay [1] and in assay [2] was “inactive” throughout.
As for `CCN(CCc1cn(C)cn1)c1ncnc2ccc(-c3ccc4c(c3)OCO4)cc12`, the Potency result in assay [1] and in assay [2] was “inactive” in each case.
Consider `COc1cc(O)c(C(CC(=O)N2CCOCC2)c2ccc3c(c2)OCO3)c(OC)c1` (stereo not given), for which the Potency entry in assay [1] and in assay [2] was “inactive” each time.
Turning to `CC(C)(C)OC(=O)N[C@@H](Cc1ccc(OS(=O)(=O)c2cccc3cnccc23)cc1)C(=O)N1CCCN(C(=O)OC(C)(C)C)CC1`, the Potency result in assay [1] and in assay [2] was “inactive” each time.
As to `COc1cccc(NCc2ccc(O)c3ncccc23)n1`, the Potency result in assay [1] and in assay [2] was “inactive” throughout.
Consider `C(=C/c1cccs1)/c1ccncc1`, for which the Potency entry in assay [1] and in assay [2] was “inactive” each time.
In the case of `Cc1ccc2nc(NC3=NC4(CCCC4)C4=C(CCCC4=O)N3)oc2c1`, the Potency result in assay [1] and in assay [2] was “inactive” each time.
As to `Brc1ccc(-c2csc(N3CCOCC3)n2)cc1`, the Potency result in assay [1] and in assay [2] was “inactive” throughout.
`c1cncc(-c2ccc(CNc3nc(-n4ccnc4)nc4ccccc34)cc2)c1`: the Potency entry in assay [1] and in assay [2] was “inactive” throughout.
Turning to `O=C(/C=C/c1c(F)c(F)c(F)c(F)c1F)Nc1cccc([S+](=O)([O-])Nc2ccccc2F)c1`, the Potency entry in assay [1] and in assay [2] was “inactive” in each case.
For the compound `Cc1ccc(S(=O)(=O)Nc2cnccc2C(=O)Nc2nc(C3CCC3)cs2)cc1`, the Potency result in assay [1] and in assay [2] was “inactive” in each case.
For the compound `Cc1cc(C)nc(NC(=S)N2CCN(c3cccc(S(C)(=O)=O)c3)CC2)c1`, the Potency entry in assay [1] and in assay [2] was “inactive” in each case.
With `CCOc1ccc(NC(=O)Nc2ccc(-c3nc4ccccc4[nH]3)cc2)cc1`, the Potency entry in assay [1] and in assay [2] was “inactive” each time.
`Nc1cccc(-c2ccc(NC(=O)c3cccs3)cn2)c1`: the Potency entry in assay [1] and in assay [2] was “inactive” in each case.
`COc1ccc(C(=O)Nc2nc(-c3ccccc3)cs2)c(NS(=O)(=O)c2ccc(C)cc2)c1`: the Potency entry in assay [1] and in assay [2] was “inactive” in each case.
For the compound `O=C(O)c1ccc(-c2ccc3ncnc(N4CCOCC4)c3c2)o1`, the Potency result in assay [1] and in assay [2] was “inactive” throughout.
Turning to `Cc1ccc(S(=O)(=O)Nc2cnccc2C(=O)Nc2nc(-c3ccncc3)cs2)cc1`, the Potency entry in assay [1] and in assay [2] was “inactive” in each case.
As to `COC(=O)C1=CO[C@@H](O[C@@H]2O[C@H](CO)[C@@H](O)[C@H](O)[C@H]2O)[C@H]2[C@@H]1[C@H](O)[C@H](O)[C@]2(C)O`, the Potency entry in assay [1] and in assay [2] was “inactive” throughout.
`CCC/C=C\C=C/CCc1cc(O)c([C@@H]2O[C@H](CO)[C@@H](O)[C@H](O)[C@H]2O)c(O)c1C(=O)OC`: the Potency result in assay [1] and in assay [2] was “inactive” throughout.
For `COc1cccc(C2c3c(ncn(-c4ccc5c(c4)OCO5)c3=N)Oc3ccc4ccccc4c32)c1` (stereo not given), the Potency result in assay [1] and in assay [2] was “inactive” each time.
In the case of `COc1cccc(C2=Nn3c(nnc3-c3ccccc3OC)SC2)c1`, the Potency entry in assay [1] and in assay [2] was “inactive” each time.
As to `COc1cc(O)c(C(CC(=O)N2CCOCC2)c2ccc(C)cc2)c(OC)c1` (stereo not given), the Potency entry in assay [1] and in assay [2] was “inactive” each time.
Consider `O=C1CCCC2=C1C(c1[nH]ncc1Cl)N=C(Nc1nccs1)N2` (stereo not given), for which the Potency entry in assay [1] and in assay [2] was “inactive” each time.
On to `COc1cccc(CC(=O)Nc2nc(-c3ccc4c(c3)CCN4C(=O)c3ccccc3C)c(C)s2)c1`, for which the Potency entry in assay [1] and in assay [2] was “inactive” in each case.
On to `COc1ccc(C(=O)Nc2ccc(-c3nc4ccccc4[nH]3)cc2)cc1OC`, for which the Potency entry in assay [1] and in assay [2] was “inactive” throughout.
`Cc1ccc(-c2cc(C(=O)NCc3ccccc3)c3ccccc3n2)cc1C`: the Potency result in assay [1] and in assay [2] was “inactive” in each case.
Consider `Cc1nc(NC2CCCCC2)c2nc(-c3ccccc3)n(CCN3CCCC3)c2n1`, for which the Potency result in assay [1] and in assay [2] was “inactive” throughout.
For the compound `O=C(Nc1nc(-c2ccccc2)cs1)c1ccncc1NS(=O)(=O)c1ccccc1`, the Potency result in assay [1] and in assay [2] was “inactive” throughout.
With `Cc1cc2c(s1)c1cnn(Cc3cc(F)c(F)c(F)c3)c(=O)c1n2C`, the Potency entry in assay [1] and in assay [2] was “inactive” in each case.
In the case of `Cc1nc(NC2CCCCC2)c2nc(-c3ccccc3)n(CCN(C)C)c2n1`, the Potency result in assay [1] and in assay [2] was “inactive” throughout.
Regarding `Cc1ccccc1S(=O)(=O)Nc1cnccc1C(=O)Nc1nc(-c2ccccc2)cs1`, the Potency entry in assay [1] and in assay [2] was “inactive” throughout.
On to `Cc1ccc(-c2c(C(=O)CF)n(CCCO)c3ncnc(N)c23)cc1`, for which the Potency entry in assay [1] and in assay [2] was “inactive” in each case.
`Cc1ccnc(NC(=S)N2CCN(c3cc(C(F)(F)F)cc(C(F)(F)F)c3)CC2)c1`: the Potency entry in assay [1] and in assay [2] was “inactive” each time.
Consider `CC1CCC2(C1)N=C(Nc1nc3ccccc3o1)NC1=C2C(=O)CCC1` (stereo not given), for which the Potency entry in assay [1] and in assay [2] was “inactive” in each case.
Turning to `O=C(Nc1ncc(Cc2ccc(C(F)(F)F)cc2)s1)c1ccc(-c2cccc([N+](=O)[O-])c2)o1`, the Potency entry in assay [1] and in assay [2] was “inactive” in each case.
Take `COC(=O)c1ccc(NC(=O)c2cc(-c3ccc(C)c(C)c3)nc3ccccc23)cc1`: the Potency result in assay [1] and in assay [2] was “inactive” in each case.
In the case of `O=C1N/C(=C\c2ccco2)C(=O)N1Cc1ccc(F)cc1`, the Potency result in assay [1] and in assay [2] was “inactive” in each case.
Consider `Cc1cnc(-c2ccccc2C(C)C)nc1NCc1ccc(-c2ccnc(C(F)(F)F)c2)cc1`, for which the Potency result in assay [1] and in assay [2] was “inactive” each time.
For the compound `Cc1ccc(C(=O)Oc2ccc(-c3nc4ccccc4[nH]3)cc2)cc1Br`, the Potency result in assay [1] and in assay [2] was “inactive” each time.
As to `CC1=C(C(=O)NCc2ccccc2)C(c2ccccc2Br)N=C(Nc2nc3ccccc3o2)N1` (stereo not given), the Potency result in assay [1] and in assay [2] was “inactive” in each case.
`COc1ccc(C(=O)Nc2nc(-c3ccccc3)cs2)c(OC)c1`: the Potency entry in assay [1] and in assay [2] was “inactive” in each case.
With `Cc1cc(C)nc(NC(=S)N2CCN(c3ccc(C(F)(F)F)cc3[N+](=O)[O-])CC2)c1`, the Potency entry in assay [1] and in assay [2] was “inactive” throughout.
In the case of `Cc1cc(C)n2ncc(C(=O)Nc3cccc(C(F)(F)F)c3)c2n1`, the Potency result in assay [1] and in assay [2] was “inactive” each time.
For `CC(C)(C)Cc1nnc(NC(=O)CSc2ccccc2)s1`, the Potency result in assay [1] and in assay [2] was “inactive” each time.
Take `CC(=O)c1ccc(N2CCN(S(=O)(=O)c3ccc4c(c3)OCC(=O)N4)CC2)cc1`: the Potency entry in assay [1] and in assay [2] was “inactive” throughout.
`Cc1nnc(-c2cnn(C)c2N)n1CCCc1ccccn1`: the Potency result in assay [1] and in assay [2] was “inactive” each time.
Turning to `COC(=O)N[C@H](C(=O)N1[C@@H]2CC[C@@H](C2)[C@H]1c1nc2ccc(-c3ccc4c(c3)C(F)(F)c3cc(-c5cnc([C@@H]6CCC7(CC7)N6C(=O)[C@@H](NC(=O)OC)C(C)C)[nH]5)ccc3-4)cc2[nH]1)C(C)C`, the Potency result in assay [1] and in assay [2] was “inactive” each time.
On to `O=C1c2ccccc2C(=O)N1c1ccc(Cl)cc1`, for which the Potency result in assay [1] and in assay [2] was “inactive” in each case.
As to `CN1CCN(C(=O)[C@H](Cc2ccc(O[S+](=O)([O-])c3cccc4cnccc34)cc2)N[S+](=O)([O-])c2cccc3cnccc23)CC1`, the Potency entry in assay [1] and in assay [2] was “inactive” in each case.
For the compound `Cc1ccc(-c2nc3ccccc3[nH]2)cc1NC(=O)c1ccc(-c2cccc(Cl)c2)o1`, the Potency result in assay [1] and in assay [2] was “inactive” in each case.
For the compound `O=C(CSc1nnc(-c2cccc(S(=O)(=O)N3CCCC3)c2)n1-c1ccccc1)Nc1ccc(C(=O)O)cc1`, the Potency result in assay [1] and in assay [2] was “inactive” each time.
`CN(C)c1cccc(-c2nccc(N3CCC(C(N)=O)CC3)n2)c1`: the Potency result in assay [1] and in assay [2] was “inactive” in each case.
In the case of `CC(Nc1nc(-c2ccccc2C(F)(F)F)nc2ccccc12)c1ccc(-c2cccc(C(F)(F)F)c2)cc1` (stereo not given), the Potency result in assay [1] and in assay [2] was “inactive” throughout.
Regarding `COCCN1C(=O)c2ccccc2NC1c1ccc(OC)c(COc2c(C)cc(NC(C)=O)cc2C)c1` (stereo not given), the Potency entry in assay [1] and in assay [2] was “inactive” each time.
Take `O=C(O)c1sc2c(c1-c1nc3ccccc3s1)CCNC2`: the Potency result in assay [1] and in assay [2] was “inactive” each time.
Take `Cc1cccc(C(=O)N2CCc3cc(-c4nc(NC(=O)Cc5ccc6c(c5)OCO6)sc4C)ccc32)c1`: the Potency entry in assay [1] and in assay [2] was “inactive” throughout.
Consider `Cc1ccc(NC(=O)c2ccc(-c3nc4ccccc4[nH]3)cc2)cc1Br`, for which the Potency result in assay [1] and in assay [2] was “inactive” in each case.
With `NNC(=O)C(C(=O)OCc1ccccc1)c1ccccc1` (stereo not given), the Potency entry in assay [1] and in assay [2] was “inactive” throughout.
Take `CC(C)N1Cc2ccc(Nc3nn4c(=O)c5ccccc5nc4s3)cc2C1`: the Potency entry in assay [1] and in assay [2] was “inactive” in each case.
In the case of `CC1=C(CC(=O)O)c2cc(F)ccc2C1=Cc1ccc(S(C)(=O)=O)cc1`, the Potency result in assay [1] and in assay [2] was “inactive” throughout.
For the compound `CC1=C(C(=O)Nc2nc3ccccc3s2)C(c2[nH]ncc2Cl)N=C(Nc2nc3ccccc3o2)N1` (stereo not given), the Potency result in assay [1] and in assay [2] was “inactive” throughout.
As to `O=S(=O)(NCc1cccc2ccccc12)c1cc(Cl)c(Oc2cccc(N3CCNCC3)c2)s1`, the Potency result in assay [1] and in assay [2] was “inactive” throughout.
With `COc1cccc(Nc2nn3c(=O)c4ccccc4nc3s2)c1`, the Potency entry in assay [1] and in assay [2] was “inactive” throughout.
Turning to `NC(=O)C1CCN(c2nnc(-c3ccc(Br)cc3)s2)CC1`, the Potency result in assay [1] and in assay [2] was “inactive” in each case.
`O=C(c1ccccc1O)N(Cc1ccccc1)Cc1ccccc1`: the Potency entry in assay [1] and in assay [2] was “inactive” each time.
As for `Cc1cnc(-c2ccccc2OC(C)C)nc1NCc1ccc(-n2ccnn2)cc1`, the Potency result in assay [1] and in assay [2] was “inactive” each time.
Consider `O=C(NCCCn1ccnc1)c1nn2c(C(F)(F)F)cc(-c3ccc(Br)cc3)nc2c1Cl`, for which the Potency result in assay [1] and in assay [2] was “inactive” each time.
As for `CCOC(=O)CCc1cc(F)c(S(=O)(=O)N2CCN(S(=O)(=O)c3ccc4c(c3)OCCO4)CC2)cc1F`, the Potency result in assay [1] and in assay [2] was “inactive” in each case.
For `O=C(O)c1ccc(CSc2nnc(-c3ccc([S+](=O)([O-])N4CCCC4)cc3)n2-c2ccccc2)cc1`, the Potency entry in assay [1] and in assay [2] was “inactive” throughout.
For the compound `COc1ccc(C2Nc3ccccc3C(=O)N2Cc2ccco2)cc1` (stereo not given), the Potency result in assay [1] and in assay [2] was “inactive” in each case.
On to `O=C(CNC(=O)c1ccc(-c2ccccc2)cc1)OC(C(=O)Nc1cc(C(F)(F)F)ccc1Cl)c1ccccc1` (stereo not given), for which the Potency result in assay [1] and in assay [2] was “inactive” each time.
For `CC(Oc1ccc2[nH]nc(/C=C/c3cnn(CCO)c3)c2c1)c1c(Cl)cncc1Cl` (stereo not given), the Potency result in assay [1] and in assay [2] was “inactive” in each case.
